# Source: PubChem BioAssay (NCATS)
# Records with an inconclusive call do not appear. Activity calls are given as the source filed them. Unless noted, calls follow the shape of the dose curve; as a rule, active = well fitted curve in the direction sought with a large enough effect; inconclusive = small, poorly fitted or top-dose-only effect, or another doubt; inactive = no such curve, though single readings can be large; an effect the other way counts as inactive or inconclusive.
# Assays:
# [1] = P-glycoprotein substrates identified in KB-3-1 adenocarcinoma cell line, qHTS therapeutic library screen (AID 1346986); also: nearly all actives have a fitted effect of over 60% in size;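 also: potency is read from the fitted curve at half-maximal effect; potency is for cytotoxicity meaning loss of cell viability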
# In short: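 Dose-response cytotoxicity, KB-3-1 vs P-gp-high KB-8-5-11, no colchicine in assay medium. Read: CellTiter-Glo at 72 h.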
# [2] = P-glycoprotein substrates identified in KB-8-5-11 adenocarcinoma cell line, qHTS therapeutic library screen (AID 1346987); also: nearly all actives have a fitted effect of over 65% in size; also: potency is read from the fitted curve at half-maximal effect
# In short: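 In this qHTS, P-gp-rich KB-8-5-11 cells received library compounds across a concentration range. Viability was quantified by luminescence after 72 h at 37 degree C.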
# [3] = Primary qHTS for inhibitors of nuclear receptor binding SET domain protein 2 (NSD2) in an isogenic RCH-ACV NSD2 p.E1099K mutant (9B) (AID 1645876); also: nearly all actives have a fitted effect of over 70% in size; also: potency is read from the fitted curve at half-maximal effect
# [4] = molecular target: Glutathione peroxidase 1 (Homo sapiens) (UniProt P07203); assay: Primary qHTS Assay for Inhibitors of Recombinant Selenoprotein Glutathione Peroxidase 1 (GPX1) (AID 1845191); also: nearly all actives have a fitted effect of over 65% in size
# Sequence of Glutathione peroxidase 1 (Homo sapiens) (P07203 whole entry, looked up): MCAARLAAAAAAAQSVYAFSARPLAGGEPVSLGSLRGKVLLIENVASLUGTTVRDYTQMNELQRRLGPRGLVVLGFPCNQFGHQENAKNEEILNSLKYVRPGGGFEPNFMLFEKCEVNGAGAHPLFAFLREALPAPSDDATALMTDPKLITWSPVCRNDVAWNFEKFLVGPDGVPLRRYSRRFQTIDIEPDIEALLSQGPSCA
# In short: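 NADPH consumption tracked by fluorescence at 340/450 nm between t=0 and t=15 min, room temperature. Final mix: 10 nM GPX1, 100 nM glutathione reductase, 1 mM GSH, 0.5 mM NADPH, 0.5 mM cumene hydroperoxide, 0.01% BSA; 30 min compound–enzyme preincubation.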
# [5] = Primary qHTS for inhibitors of nuclear receptor binding SET domain protein 2 (NSD2) in an RCH-ACV wild type WT cells (2C) (AID 1645877); also: nearly all actives have a fitted effect of over 70% in size; also: potency is read from the fitted curve at half-maximal effect
# [6] = molecular target: Catechol O-methyltransferase (Homo sapiens) (UniProt P21964); assay: Confirmatory Screen for Target Class Profiling of Small Molecule Inhibitors of Methyltransferases (AID 1745852); settings: MTase-Glo luminescence, SAH detection, recombinant enzyme; measured here: COMT max response; stronger effect = lower value; as to activity change, negative = inhibition: % is scaled to controls: 0 for no effect and ±100 for the full control effect
# Sequence of Catechol O-methyltransferase (Homo sapiens) (P21964 whole entry, looked up): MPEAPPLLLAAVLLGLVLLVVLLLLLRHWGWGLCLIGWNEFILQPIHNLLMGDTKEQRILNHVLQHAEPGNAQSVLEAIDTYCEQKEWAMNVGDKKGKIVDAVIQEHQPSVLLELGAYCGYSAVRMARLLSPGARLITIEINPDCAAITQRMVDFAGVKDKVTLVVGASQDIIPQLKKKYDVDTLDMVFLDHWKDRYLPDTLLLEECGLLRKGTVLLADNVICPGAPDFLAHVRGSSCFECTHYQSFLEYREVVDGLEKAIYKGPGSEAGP
# [7] = molecular target: Guanidinoacetate N-methyltransferase (Homo sapiens) (UniProt Q14353); assay: as above; settings: activity change, negative = inhibition: at 57.3 µM (top of the series) unless noted
# [8] = molecular target: Nicotinamide N-methyltransferase (Homo sapiens) (UniProt P40261); assay: as above; settings: MTase-Glo luminescence, SAH detection, recombinant enzyme; measured here: NNMT max response; stronger effect = lower value
# Sequence of Nicotinamide N-methyltransferase (Homo sapiens) (P40261 whole entry, looked up): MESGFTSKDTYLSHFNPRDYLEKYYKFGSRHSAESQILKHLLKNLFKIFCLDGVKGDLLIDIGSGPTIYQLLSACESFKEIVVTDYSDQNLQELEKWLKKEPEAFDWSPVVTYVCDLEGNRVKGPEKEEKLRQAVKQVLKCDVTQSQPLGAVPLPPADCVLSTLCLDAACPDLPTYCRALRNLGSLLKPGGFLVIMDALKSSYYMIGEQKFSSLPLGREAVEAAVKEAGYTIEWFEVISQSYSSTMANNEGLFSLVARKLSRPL
# [9] = molecular target: Phenylethanolamine N-methyltransferase (Homo sapiens) (UniProt P11086); assay: as above; settings: MTase-Glo luminescence, SAH detection, recombinant enzyme; measured here: PNMT max response; stronger effect = lower value
# Sequence of Phenylethanolamine N-methyltransferase (Homo sapiens) (P11086 whole entry, looked up): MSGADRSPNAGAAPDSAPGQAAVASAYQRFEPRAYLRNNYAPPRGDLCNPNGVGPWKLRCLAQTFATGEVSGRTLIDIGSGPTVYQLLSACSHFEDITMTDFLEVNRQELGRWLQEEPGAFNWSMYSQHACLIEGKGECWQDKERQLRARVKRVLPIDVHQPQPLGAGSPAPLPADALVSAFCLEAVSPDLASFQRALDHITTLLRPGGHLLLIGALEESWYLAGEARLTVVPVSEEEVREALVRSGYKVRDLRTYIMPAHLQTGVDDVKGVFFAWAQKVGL
# [10] = qHTS to identify inhibitors of the type 1 interferon - major histocompatibility complex class I in skeletal muscle: primary screen against the NCATS Mechanism Interrogation Plate v5.0 (MIPE) Libary (AID 1347411);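 also: plate controls were vehicle for no effect and reference inhibitor for full effect; nearly all actives have a fitted effect of over 65% in size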
# In short: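 HLA-B HiBit myoblasts, dexamethasone-free medium + 4 ng/ml IFN-b, 24 h compound, 11-pt 1:3 from 46 uM final. Readout: Nano-Glo HiBiT lytic luminescence after 10 min lysis, RT.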
# [11] = qHTS drug screen for cell cycle checkpoint inhibitors in PARPi-resistant BRCA-mutant ovarian cancer cell lines. (AID 1963452; calls by dose curve); settings: PEO1/OlaR viability, CellTiter-Glo luminescence, 96 h, stronger effect = lower value
# In short: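 PEO1, PEO4 and PEO1/OlaR ovarian cancer cells, 600 per well, exposed 96 h at 37C to a dilution series. Viability read by CellTiter-Glo luminescence, normalized to DMSO and empty wells; activity summarized as Z-AUC.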
# [12] = molecular target: Phospholipid hydroperoxide glutathione peroxidase GPX4 (Homo sapiens) (UniProt P36969); assay: Primary qHTS Assay for Inhibitors of Recombinant Selenoprotein Glutathione Peroxidase 4 (GPX4) (AID 1845192); settings: outcome: dose series up to 50 µM unless noted; also: % is scaled to controls: 0 for no effect and ±100 for the full control effect; nearly all actives have a fitted effect of over 65% in size
# Sequence of Phospholipid hydroperoxide glutathione peroxidase GPX4 (Homo sapiens) (P36969 whole entry, looked up): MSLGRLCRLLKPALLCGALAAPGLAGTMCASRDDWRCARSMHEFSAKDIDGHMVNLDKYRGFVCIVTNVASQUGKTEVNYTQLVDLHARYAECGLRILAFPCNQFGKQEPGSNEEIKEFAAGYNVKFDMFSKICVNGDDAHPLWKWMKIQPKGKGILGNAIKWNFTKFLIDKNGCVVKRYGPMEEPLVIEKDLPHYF
# In short: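 NADPH consumption followed by fluorescence at 340/450 nm, t=0 and after 15 min at room temperature. Reaction started with cumene hydroperoxide (0.5 mM final) after 30 min compound–GPX4 preincubation; final 200 nM GPX4, 100 nM GR, 1 mM GSH, 0.5 mM NADPH.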
# [13] = measured here: PEO1 parental Z-AUC
structure (smiles),measurement,setting,value
OCC(O)CCO/N=C1/C(c2c(O)[nH]c3ccccc23)=Nc2ccccc21 (stereo unspecified),Potency,[1],14.6 µM (active)
same,Potency,[2],16.4 µM (active)
same,Potency,[3],2.59 µM (active)
same,Potency,[4],inactive
Oc1cccc(-c2nc(N3CCOCC3)c3sccc3n2)c1,Potency,[1],5.17 µM (active)
same,Potency,[2],4.61 µM (active)
same,Potency,[3],1.3 µM (active)
same,Potency,[5],1.16 µM (active)
same,Potency,[4],inactive
CC1=CC(=O)C(C(C)C)=C/C1=N/OC(=O)c1ccccc1C,Potency,[1],inactive
same,Potency,[2],inactive
same,Potency,[3],8.2 µM (active)
same,Potency,[4],inactive
CCN(CC)CCNC(=O)c1c(C)[nH]c(/C=C2\C(=O)Nc3ccc(Cl)cc32)c1C,Potency,[1],16.4 µM (active)
same,Potency,[2],18.4 µM (active)
same,Potency,[3],2.59 µM (active)
same,Potency,[5],2.91 µM (active)
same,Potency,[4],inactive
Nc1nc(N)c2nc(-c3cccc(O)c3)cnc2n1,Potency,[1],5.8 µM (active)
same,Potency,[2],7.31 µM (active)
same,Potency,[3],1.64 µM (active)
same,Potency,[5],1.46 µM (active)
same,Potency,[4],inactive
Cc1cc2ncc(-c3ccccc3)nc2cc1C,Potency,[1],inactive
same,Potency,[2],inactive
same,Potency,[3],inactive
same,Potency,[5],inactive
same,Potency,[4],inactive
O=C(/C=C/c1nc2ccccc2[nH]1)c1c(-c2ccccc2)c2cc(Cl)ccc2[nH]c1=O,Potency,[1],7.31 µM (active)
same,Potency,[3],1.16 µM (active)
same,Potency,[5],1.03 µM (active)
same,Potency,[4],inactive
CC(C)(N)c1cc(C(=O)N[C@@H]2CCc3ccc(Oc4ccnc5c4CCC(=O)N5)cc3C2)cc(C(F)(F)F)c1,Potency,[1],18.4 µM (active)
same,Potency,[3],11.6 µM (active)
same,Potency,[5],14.6 µM (active)
same,Potency,[4],inactive
Nc1ccc(-c2cnc(N)c(-c3ccc(Cl)cc3)c2)cn1,Potency,[1],inactive
same,Potency,[3],14.6 µM (active)
same,Potency,[5],14.6 µM (active)
same,activity,[6],-71.5%
same,"activity change, negative = inhibition",[7],-1.94%
same,activity,[8],-33.1%
same,activity,[9],-5.01%
Cc1cc(/C=c2/sc3nc4ccccc4n3c2=O)c(C)n1-c1ccccc1,Potency,[1],inactive
same,Potency,[10],inactive
same,Potency,[4],inactive
same,Z-AUC,[11],0.302 (inactive)
same,Z-AUC,[11]; [13],0.332
same,Z-AUC,[11]; measured here: PEO4 Z-AUC,0.429
O=C1NC(=NCc2cccs2)S/C1=C/c1ccc2ncccc2c1,Potency,[1],4.11 µM (active)
same,Potency,[3],3.66 µM (active)
same,Potency,[5],2.91 µM (active)
same,Potency,[4],inactive
O=C1c2ccccc2-c2c(NCCc3ccccc3)c(=O)[nH]c3cccc1c23,Potency,[1],1.03 µM (active)
same,Potency,[3],5.17 µM (active)
same,Potency,[5],4.61 µM (active)
same,Potency,[4],inactive
CNC(=O)c1c(C)oc2cc(Oc3ncnc4cc(OC)c(OC)cc34)ccc12,Potency,[1],inactive
same,Potency,[10],inactive
same,Potency,[5],inactive
same,Potency,[4],inactive
same,Potency,[12],inactive
same,Z-AUC,[11],-0.474 (inactive)
same,Z-AUC,[11]; [13],-0.16
same,Z-AUC,[11]; measured here: PEO4 Z-AUC,-0.205
CC(C)n1cnc2c(NCc3cccc(C(F)(F)F)c3)ncnc21,Potency,[1],inactive
same,Potency,[4],inactive
COc1cc(OC)c(C(=O)/C=C/c2ccccc2)c2c1C=CC(C)(C)O2,Potency,[1],inactive
same,Potency,[3],16.4 µM (active)
same,Potency,[5],18.4 µM (active)
same,Potency,[4],inactive
